Laboratory results taken from the supplement of paper PMC8728848.
About 410 targets per protein were measured; listed, in parts, are those with the strongest signals and a random draw of the rest.

Tests used:
Experiment in all cases: glycan array binding signal (z-score within array); higher = stronger binding
Conditions in all cases: glycan notation: IUPAC condensed, linker removed
[1] = biological target: Gal(b1-4)GlcNAc(b1-6)[Gal(b1-3)]GlcNAc
How it was run: (§1)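 From the Consortium for Functional Glycomics database, 3228 arrays were curated, keeping only those whose protein sequence was available. Binding is given as a within-array Z-score averaged across arrays sharing a protein sequence and across linkers. Negative Z-scores can be read as non-binding.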

[2] = biological target: Gal3S(b1-3)[Fuc(a1-4)]GlcNAc
How it was run: as §1

[3] = biological target: GalNAc(a1-3)Fuc(a1-2)Gal(b1-4)GlcNAc(b1-3)[GalNAc(a1-3)Fuc(a1-2)Gal(b1-4)GlcNAc(b1-6)]GalNAc
How it was run: as §1

GalNAc(a1-3)GalNAc = biological target: GalNAc(a1-3)GalNAc
How it was run: as §1

[4] = biological target: GalNAc(b1-3)Gal(a1-4)Gal(b1-4)GlcNAc
How it was run: as §1

GalNAc(b1-3)GalNAc = biological target: GalNAc(b1-3)GalNAc
How it was run: as §1

GalNAc(b1-4)Gal(b1-4)Glc = biological target: GalNAc(b1-4)Gal(b1-4)Glc
How it was run: as §1

[5] = biological target: GalNAc(b1-4)GlcNAc(b1-3)GalNAc(b1-4)GlcNAc
How it was run: as §1

GalNAc3S(b1-4)GlcNAc3S = biological target: GalNAc3S(b1-4)GlcNAc3S
How it was run: as §1

Glc(a1-6)Glc(a1-6)Glc = biological target: Glc(a1-6)Glc(a1-6)Glc
How it was run: as §1

[6] = biological target: GlcNAc(a1-3)Gal(b1-4)GlcNAc
How it was run: as §1

[7] = biological target: GlcNAc(a1-4)Gal(b1-4)GlcNAc(b1-3)Gal(b1-4)GlcNAc
How it was run: as §1

[8] = biological target: GlcNAc(b1-2)[GlcNAc(b1-4)]Man(a1-3)[GlcNAc(b1-4)][GlcNAc(b1-2)[GlcNAc(b1-6)]Man(a1-6)]Man(b1-4)GlcNAc(b1-4)[Fuc(a1-6)]GlcNAc
How it was run: as §1

[9] = biological target: GlcNAc(b1-3)Gal(b1-4)GlcNAc(b1-3)Gal(b1-4)GlcNAc(b1-2)[GlcNAc(b1-3)Gal(b1-4)GlcNAc(b1-3)Gal(b1-4)GlcNAc(b1-6)]Man(a1-6)[GlcNAc(b1-3)Gal(b1-4)GlcNAc(b1-3)Gal(b1-4)GlcNAc(b1-2)Man(a1-3)]Man(b1-4)GlcNAc(b1-4)[Fuc(a1-6)]GlcNAc
How it was run: as §1

[10] = biological target: GlcNAc(b1-3)Gal(b1-4)GlcNAc(b1-3)GalNAc
How it was run: as §1

[11] = biological target: GlcNAc(b1-3)[GlcNAc(b1-6)]GalNAc
How it was run: as §1

[12] = biological target: GlcNAc(b1-4)GlcNAc(b1-4)GlcNAc(b1-4)GlcNAc(b1-4)GlcNAc(b1-4)GlcNAc
How it was run: as §1

[13] = biological target: Man(a1-3)[Man(a1-6)]Man(b1-4)GlcNAc(b1-4)GlcNAc
How it was run: as §1

[14] = biological target: Neu5Ac(a2-3)Gal(b1-4)GlcNAc(b1-2)[Neu5Ac(a2-3)Gal(b1-4)GlcNAc(b1-4)]Man(a1-3)[GlcNAc(b1-4)][Neu5Ac(a2-3)Gal(b1-4)GlcNAc(b1-4)Man(a1-6)]Man(b1-4)GlcNAc(b1-4)GlcNAc
How it was run: as §1

[15] = biological target: Neu5Ac(a2-3)Gal(b1-4)GlcNAc(b1-3)Gal(b1-4)GlcNAc(b1-3)GalNAc
How it was run: as §1

[16] = biological target: Neu5Ac(a2-3)GalNAc(b1-4)GlcNAc
How it was run: as §1

Neu5Ac(a2-6)Gal = biological target: Neu5Ac(a2-6)Gal
How it was run: as §1

[17] = biological target: Neu5Ac(a2-6)Gal(b1-4)GlcNAc(b1-2)Man(a1-3)[GlcNAc(b1-2)Man(b1-4)GlcNAc(b1-2)Man(a1-6)]Man(b1-4)GlcNAc(b1-4)GlcNAc
How it was run: as §1

[18] = biological target: Neu5Ac(a2-6)Gal(b1-4)GlcNAc6S
How it was run: as §1

[19] = biological target: Neu5Ac(a2-6)GlcNAc(b1-4)GlcNAc
How it was run: as §1

[20] = biological target: Neu5Gc(a2-3)Gal(b1-3)GlcNAc
How it was run: as §1

Neu5Gc(a2-3)Gal(b1-4)Glc = biological target: Neu5Gc(a2-3)Gal(b1-4)Glc
How it was run: as §1

[21] = biological target: Neu5Gc(a2-8)Neu5Ac(a2-3)Gal(b1-4)GlcNAc
How it was run: as §1

[22] = biological target: Neu5Gc(a2-8)Neu5Gc(a2-3)Gal(b1-4)GlcNAc
How it was run: as §1

B1: Epa1-NP (Candida glabrata), Q6VBJ0 (protein)
chain: MILNPALFLNKCVCIYTTLILLLLTNGGYATSSNDISLASKDPTTFPLGCSPDITTPKKGLSMELYSYDFRKKGSYPCWDAAYLDPNYPRTGYKSHRLLAKVDGVTGNINFYYHATKGCTPQLGHLPASYNYPKPLTMTNFTMLLYGYFRPKVTGFHTFTISADDLLFVNFGAGNAFDCCRRDSSADHFGNYQAYAIWGSKTAKDELTVHLDAGVYYPIRLFYNNREYDGALSFTFKTESNENTVSDFSEYFFSLDDTEEGCPGLISYDSSCASVKTSKIIGIDYHTETPNENLVPITKTIYHLGIPCTGTTTTPLCGSGFYDPLANKCVTINTSSTSSVTKTTSHTTSKEVSFHSSISSQKTLIPKSIPSPYGPIKSQSIPTEMETSSEISSSEYAFSDVISTPSHSPYTKKHSSLNSSSYTSTVIHSLTSYSISQGIFSTSLSEQNITSKSSTDKFSTATSMSNNITQSSIIISQFSTNNENYTTTSMHTSSDKISTETLNNSISTTTSILFSNSSTILKNNTTIISSDKDTHYHPVNPTIVCSTNKTEIICASITQPSISNSNNHWSSSVLKFNSTTVRSTLPSSAGSNETSINVPFSSSTESNTSTSSTSTSNSKMVRSTLPSSAGSNETSISVPFSSSTESNTSTSSTSTSNSKMVRSTLPSSAGSNETSINVPFSSSTESNTSTSSTSTSNSKTVRSTPFSSAGIIMTSLSQRNNKSASSYASSNSKCYNTADSCRKVHSTPSYLLTSSYTSEGVDYDCSLVSTKLKINDTNCVNNKHTTKSCLKTSVTTTIPTLEIKTARKSSSNTIGLHSYPTSSPNKSISSAPIIGYISSFKTIKTASPSYQTSDLTTITTITSLNNPGSTAVENTHESNDKSRKTSSNDISSKHSVIKETKDAVESSNKSHQTNTLKCSSIIIASSSHNSYESLGGTTLTLTLSKVYSPQNNDTLPFLEISEVNPSRTVLPESSKMMQYLTSTEERNKTARNTIATNIVSISTFHFEGEGNAIRMGYTQLLLMLIGIIVMNIGT
Question: Which “glycan array binding signal (z-score)” value [1] does the source give for B1 here?
Answer: Its value is 2.48.

Question: And the “glycan array binding signal (z-score)” value [2]?
Answer: The value was -0.293.

Question: What about the “glycan array binding signal (z-score)” value [3] of the same binder?
Answer: The value was -0.254.

Question: And the “glycan array binding signal (z-score)” value (GalNAc(a1-3)GalNAc)?
Answer: Its value is -0.306.

Question: And the “glycan array binding signal (z-score)” value [4]?
Answer: Its value is -0.325.

Question: And the “glycan array binding signal (z-score)” value (GalNAc(b1-3)GalNAc)?
Answer: Its value is -0.293.

Question: What about the “glycan array binding signal (z-score)” value (GalNAc(b1-4)Gal(b1-4)Glc) of the same binder?
Answer: Its value is -0.286.

Question: And the “glycan array binding signal (z-score)” value [5]?
Answer: Its value is -0.291.

Question: What about the “glycan array binding signal (z-score)” value (GalNAc3S(b1-4)GlcNAc3S) of the same binder?
Answer: Its value is -0.283.

Question: What about the “glycan array binding signal (z-score)” value (Glc(a1-6)Glc(a1-6)Glc) of the same binder?
Answer: Its value is -0.338.

Question: And the “glycan array binding signal (z-score)” value [6]?
Answer: The value was -0.317.

Question: And the “glycan array binding signal (z-score)” value [7]?
Answer: Its value is -0.217.

Question: What about the “glycan array binding signal (z-score)” value [8] of the same binder?
Answer: Its value is -0.285.

Question: What about the “glycan array binding signal (z-score)” value [9] of the same binder?
Answer: The value was -0.27.

Question: And the “glycan array binding signal (z-score)” value [10]?
Answer: The value was -0.287.

Question: And the “glycan array binding signal (z-score)” value [11]?
Answer: Its value is -0.284.

Question: What about the “glycan array binding signal (z-score)” value [12] of the same binder?
Answer: Its value is -0.319.

Question: And the “glycan array binding signal (z-score)” value [13]?
Answer: Its value is -0.374.

Question: What about the “glycan array binding signal (z-score)” value [14] of the same binder?
Answer: Its value is -0.295.

Question: And the “glycan array binding signal (z-score)” value [15]?
Answer: The value was -0.291.

Question: And the “glycan array binding signal (z-score)” value [16]?
Answer: Its value is -0.338.

Question: And the “glycan array binding signal (z-score)” value (Neu5Ac(a2-6)Gal)?
Answer: Its value is -0.276.

Question: What about the “glycan array binding signal (z-score)” value [17] of the same binder?
Answer: The value was -0.296.

Question: And the “glycan array binding signal (z-score)” value [18]?
Answer: The value was -0.31.

Question: What about the “glycan array binding signal (z-score)” value [19] of the same binder?
Answer: Its value is -0.281.

Question: What about the “glycan array binding signal (z-score)” value [20] of the same binder?
Answer: The value was -0.348.

Question: What about the “glycan array binding signal (z-score)” value (Neu5Gc(a2-3)Gal(b1-4)Glc) of the same binder?
Answer: The value was -0.308.

Question: And the “glycan array binding signal (z-score)” value [21]?
Answer: The value was -0.286.

Question: What about the “glycan array binding signal (z-score)” value [22] of the same binder?
Answer: Its value is -0.286.
